# Screening data from PubChem.
# ATXN2 expr inh – inhibitors of ATXN2 expression; Potency, µM (top dose mostly 57 µM), inactives show top-dose activity change, negative = inhibition, hits mostly inhibitors; HEK-293 ATXN2-luciferase reporter, luminescence, 24 h; AID 1745845; 360,000 compounds, 0.72% hits; also: % is scaled to controls: 0 for no effect and ±100 for the full control effect; nearly all actives have a fitted effect of over 55% in size
#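 ATXN2-luciferase reporter cells (luciferase flanked by upstream and downstream ATXN2 gene portions) were treated 24 h at 37 °C with compounds at up to 57 uM. SteadyGlo luminescence gave expression; GF-AFC fluorescence gave viability.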
# HepG2 viability – HepG2 cytotoxicity, counter-screen for TGF-b inhibitors. AID 588856. HepG2 CAGA-GFP viability, ATP luminescence, 18 h. 410,000 compounds, 0.76% hits. Potency, µM (titrated, usually from 46.1 µM), for the others: at the top dose activity change, negative = cytotoxicity, usual class: cytotoxic
#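 CellTiter-Glo luminescence gave cytotoxicity after 18 hours at 37 degrees C. The cells were HepG2 CAGA-GFP in 1% FBS DMEM, stimulated with 500 pg/mL TGF-beta after compound addition. %Activity was normalised to no-cell wells (complete cell-killing) and DMSO (no toxicity), and curves were fitted and classified.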
# TGFb SMAD3 inh – blocks TGF-b signaling; HepG2 CAGA-GFP TGF-b/SMAD3 reporter, GFP fluorescence, 18 h; TGF-beta stimulated, 500 pg/mL final; Potency, µM (top dose mostly 46.1 µM), for the others: at the top dose activity, negative = inhibition, actives largely listed as inhibitors; 410,000 compounds, 1.2% hits; also: % is scaled to controls: 0 for no effect and ±100 for the full control effect; nearly all actives have a fitted effect of over 65% in size
#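 Inhibition of TGF-beta-driven CAGA-GFP reporter expression in HEPG2 cells is measured by cellular GFP fluorescence after 18 h stimulation with 500 pg/mL recombinant TGF-beta in 1% FBS medium at 37 degrees C.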
# ATXN viability – viability counter-screen for ATXN expression inhibitors | S2 cells (HEK-293 line with an ATXN2-luciferase reporter) viability, CellTiter-Fluor protease fluorescence, 24 h | Potency, µM (top dose mostly 56.7 µM), actives largely listed as cytotoxic | 400,000 compounds, 0.49% hits | AID 651635; also: nearly all actives have a fitted effect of over 40% in size
# Anesthetic bind – candidate novel general anesthetic via apoferritin binding; P02791; apoferritin/1-aminoanthracene competitive binding, fluorescence; Potency, µM (top dose mostly 77.5 µM), without a hit: top-dose activity change, negative = displacement, most hits filed as inhibitors; 350,000 compounds, 0.074% hits; also: % is scaled to controls: 0 for no effect and ±100 for the full control effect; nearly all actives have a fitted effect of over 20% in size
# Target sequence (P02791 2-175 limits assumed): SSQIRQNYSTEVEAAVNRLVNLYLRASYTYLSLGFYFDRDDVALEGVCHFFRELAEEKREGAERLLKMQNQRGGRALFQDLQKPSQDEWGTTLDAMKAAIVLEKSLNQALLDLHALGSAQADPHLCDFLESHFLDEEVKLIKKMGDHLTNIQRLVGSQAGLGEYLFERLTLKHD
#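 Probe: 1-aminoanthracene (50% saturated, PBS). Protein: horse-spleen apoferritin, 10 uM. Incubation: 10 min, room temperature. Detection: 380 nm excitation, 535 nm emission. Analysis: normalized response, four-parameter Hill.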
# * = called active by the depositor; i = inactive; ? = inconclusive; . = no result given; ! = a repeat was not active; [ ] = another dose, or the depositor's remark. Compounds with a hit are over-represented: about 2.4% of the library has one in this group of screens. Calls follow the shape of the dose curve; as a rule, active = well fitted curve in the direction sought with a large enough effect; inconclusive = small, poorly fitted or top-dose-only effect, or another doubt; inactive = no such curve, though single readings can be large; an effect the other way counts as inactive or inconclusive. Potency is read from the fitted curve at half-maximal effect.
SMILES,ATXN2 expr inh,HepG2 viability,TGFb SMAD3 inh,ATXN viability,Anesthetic bind
CCN(CC)CCOc1ccc(C(=C(Cl)c2ccccc2)c2ccccc2)cc1,7.3%,.,.,.,.
Cc1oc(-c2ccccc2NC(=O)c2ccccc2)nc1CNC(=O)c1cccc(-n2cccn2)c1,.,.,.,i,.
CN(Cc1ccccc1)C(=O)c1ccc(NC(=O)Cc2cccc(NC(=O)C3CCCN(C(=O)C4CCC4)C3)c2)cc1 (stereo not drawn),-4.6%,-8.1%,-33.4%,i,.
CN(C)CCNc1oc(COc2ccc(-c3ccccc3)cc2)nc1C#N,?,11.2µM*,?,?,?
O=C1c2cccc3c([N+](=O)[O-])ccc(c23)C(=O)N1c1ccccn1,14.1µM*,-103.8%,0.0%,.,-11.4%
NC(=O)N/N=C/c1c(O)ccc2oc3c(c12)CCCC3,?,0.5%,10µM*,i,-1.1%
CCc1ccc(/C=C/C(=O)C2C(=O)c3ccccc3C2=O)cc1,?,-33.9%,-0.1%,i,?
COc1ccc(CCN(Cc2ccccn2)C(=S)Nc2cccc(C)c2)cc1OC,-9.1%,5.01µM*,-5.6%,?,-14.6%
OC(CN1CCCCC1)c1ccccc1 (stereo not drawn),.,-39.9%,-27.1%,.,.
Cc1ccc(-c2csc(N3CCN(CCCn4c(-c5ccncc5)nc5ccccc54)CC3)n2)cc1,22.4µM*,-27.4%,7.08µM*,.,?
Cc1cccc(C)c1NC(=O)COC(=O)CCc1c[nH]c2ccccc12,-4.5%,0.0%,-2.7%,i,.
CC[N+]1(C)CCC(O)(/C=C/c2ccccc2)C(C(=O)/C=C/c2ccccc2)C1 (stereo not drawn),?,11.2µM*,3.98µM*,.,.
Nc1cccc2c1C(=O)N(C(=O)/C=C/c1cccc(Br)c1)C2=O,?,-2.0%,-21.1%,i,119.2%
O=C(Cc1ccc(OCC2CCCCC2)cc1)NO,.,-35.4%,-6.4%,.,.
Cc1ccc(C)n1-c1nnc(N2CCCC(C(=O)Nc3ccc(C(C)C)cc3)C2)s1 (stereo not drawn),-10.9%,-50.2%,7.94µM*,i,?
COc1ccc2[nH]c(-c3ccc(C)cc3)cc(=O)c2c1,17.8µM*,-9.2%,0.7%,i,5.0%
CCCc1nc2c(=O)n(C)c(=O)nc-2n(C)n1,4.23µM*,1.12µM*,1.12µM*,.,-10.1%
CC(C)Oc1ccc(C(=O)Nc2nnc(SCC(=O)N3CCOCC3)s2)cc1,10µM*,10.5%,6.8%,i,-3.7%
C=CC(=O)Nc1cccc(CN2C(=O)N(c3cc(OC)cc(OC)c3)Cc3cnc(NCCCCN(CC)CC)nc32)c1,-20.1%,-71.3%,-6.9%,20µM*,.
COCC1CCCN(Cc2ccc3c(c2)CN(C(=O)c2ccc(-c4ccc(C)o4)cc2)CCO3)C1 (stereo not drawn),.,.,.,i,.
CC(=O)Oc1ccc(C(=O)N2c3ccccc3NC(=O)C2C)cc1 (stereo not drawn),3.1%,-8.2%,-12.1%,i,2.9%
Cc1ccc(OCCNC(=O)[C@H]2O[C@@H](n3ccc(N)nc3=O)[C@H](O)[C@@H]2O)cc1C,8.3%,4.7%,5.7%,i,.
COc1ccc(NC(=O)c2cc(-c3cc(F)ccc3OC(C)C)n[nH]2)cc1OC,-32.1%,-20.1%,25.1%,?,.
COC(=O)[C@H](C)NC(=O)C/C=C\[C@@H](C)[C@H]1C=C[C@H](O)[C@@H](CO)O1,.,.,.,.,29.4%[15.3 µM]
NC(N)=Nc1nc(-c2ccccc2)c2cc(F)ccc2n1,?,-78.8%,?,5.62µM*,?
SMILES,ATXN2 expr inh,HepG2 viability,TGFb SMAD3 inh,ATXN viability,Anesthetic bind
Cn1cnc([N+](=O)[O-])c1S(=O)(=O)Oc1cccc2ccccc12,?,-83.3%,?,15.8µM*,.
CCN(C(=O)c1cc2c(=O)[nH]c3ccc(C)cc3c2s1)c1ccc(OC)cc1,-1.7%,8.6%,17.0%,i,-11.6%
OCCNc1c2ccccc2nc2ccccc12,18.9µM*,3.3%,?,.,59.6%
NC(=O)c1ccc(N=Cc2ccc([N+](=O)[O-])s2)cc1,?,-91.9%,-20.5%,?,-1.6%
COC(=O)c1ccccc1S(=O)(=O)N1CCC(C(=O)Nc2ccc(N3CCOCC3)cc2)CC1,2.3%,-33.1%,9.5%,i,.
CC1=NN(c2ccc([N+](=O)[O-])cc2)C(=O)/C1=C\N(C)C,10.7%,4.47µM*,-0.3%,i,-16.3%
Nc1c(C(=O)N2CCOCC2)sc2nc3c(cc12)CCC3,0.3%,-1.9%,2.4%,i,-6.1%
CC(C)(C)OC(=O)N1CCN(/[N+]([O-])=N/Oc2ccc([N+](=O)[O-])cc2[N+](=O)[O-])CC1,.,-99.9%,?,.,.
COc1ccc(C(=O)C(CCCCC(CN(C)C)C(=O)c2ccc(OC)cc2)CN(C)C)cc1 (stereo not drawn),-9.5%,-28.8%,-1.7%,.,-11.6%
Cc1c(C(=O)NCCC2CCCN2C)cnn1-c1nccc(-c2ccccc2F)n1 (stereo not drawn),.,.,.,i,.
CC12CCC(C(=O)N3CCC(Cc4ccccc4)CC3)(C(=O)C1=O)C2(C)C (stereo not drawn),-16.6%,-8.8%,-4.1%,i,-20.3%
CCOc1ccc(NC(=O)N(Cc2ccc(CC)cc2)Cc2cn[nH]c2-c2ccc(OC)cc2)cc1,.,-16.8%,8.91µM*,.,-7.4%
CC(=O)Nc1ccc(NC(=O)c2ccc(S(=O)(=O)N(C)c3ccccc3)cc2)cc1,.,-28.9%,-14.1%,?,.
CCN(CC)CCNc1ccc(CO)c2oc3cc(Cl)ccc3c(=O)c12,.,-43.0%,-11.7%,?,.
Cc1nonc1C(=O)N/N=C/c1ccc([N+](=O)[O-])o1,?,-90.5%,?,?,-4.3%
Oc1cc2cc(-c3csc(-c4ccc(F)cc4)n3)ccc2[nH]1,.,-45.8%,-16.0%,.,.
COc1ccc(NC(=O)c2oc3ccc(S(=O)(=O)N4CCCCC4)cc3c2C)cc1,-13.9%,20.5%,49.3%,i,-9.8%
O=C(CSc1nc(-c2ccc(F)cc2)[nH]c1-c1ccc(F)cc1)Nc1ccc2c(c1)OCCO2,?,-57.4%,7.94µM*,.,-5.7%
CC(C)Cn1c([N+](=O)[O-])nc2c1c(=O)[nH]c(=O)n2C,?,11.2µM*,?,.,-1.1%
CCOC(=O)C1=C(Cc2ccc(Cl)cc2)C(=O)c2ccccc2C1=O,20µM*,11.2µM*,?,.,?
N#Cc1ccc(NC(=O)Nc2ccccc2Br)c2n[nH]nc12,8.2%,.,.,.,.
CC1(Cc2cccc(F)c2)C(=O)Nc2ccc(S(=O)(=O)NC3CCCCC3)cc21 (stereo not drawn),?,-26.9%,-24.3%,?,.
Nc1c(C(=O)N2CCOCC2)sc2nc3c(cc12)CCCC3,3.16µM*,-15.7%,3.8%,i,25.2%
CN(C)C(=S)SC(=S)N(C)C,2.51µM*,.,.,2.51µM*,5.2%
